Numbering of substitutions follows the chain as printed.

Common to all, as to test: PBM; 200 nM protein, PBS
Conditions in all cases: dsDNA, one strand shown

Test [1] concerns the target HOXA4 (Homo sapiens, UniProt Q00056 201-287, W262R).
The target of test [2] is HOXA4 (Homo sapiens, UniProt Q00056 201-287, R217L).
The target of test [3] is ALX3 (Homo sapiens, UniProt O95076 139-225, N203Q).
Test [4] has as its target HOXA4 (Homo sapiens, UniProt Q00056 201-287).
In test [5] the target is HOXA4 (Homo sapiens, UniProt Q00056 201-287, W262F).
HOXA4 (Homo sapiens, UniProt Q00056 201-287, W262F), sequence (Q00056 201-287 W262F): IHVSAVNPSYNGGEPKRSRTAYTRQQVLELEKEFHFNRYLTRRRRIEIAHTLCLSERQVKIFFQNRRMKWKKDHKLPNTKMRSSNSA
The target of test [6] is ALX3 (Homo sapiens, UniProt O95076 139-225, N203S).
ALX3 (Homo sapiens, UniProt O95076 139-225, N203S), sequence (O95076 139-225 N203S): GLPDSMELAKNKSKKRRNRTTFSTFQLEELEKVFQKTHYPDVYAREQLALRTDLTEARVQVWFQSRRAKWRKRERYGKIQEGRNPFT
The target in test [7] is HOXD13 (Homo sapiens, UniProt P35453 263-343, T313R).
HOXD13 (Homo sapiens, UniProt P35453 263-343, T313R), sequence (P35453 263-343 T313R): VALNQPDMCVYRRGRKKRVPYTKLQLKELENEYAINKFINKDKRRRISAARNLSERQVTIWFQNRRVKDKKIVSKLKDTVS
In test [8] the target is HOXD13 (Homo sapiens, UniProt P35453 263-343).
HOXD13 (Homo sapiens, UniProt P35453 263-343), sequence (P35453 263-343): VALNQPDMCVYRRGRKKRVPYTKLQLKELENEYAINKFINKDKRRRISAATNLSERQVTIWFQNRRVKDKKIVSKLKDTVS
The target in test [9] is HOXD13 (Homo sapiens, UniProt P35453 263-343, T313A).
HOXD13 (Homo sapiens, UniProt P35453 263-343, T313A), sequence (P35453 263-343 T313A): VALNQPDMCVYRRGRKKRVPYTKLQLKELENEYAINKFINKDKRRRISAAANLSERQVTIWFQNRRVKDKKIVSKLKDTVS
In test [10] the target is PROP1 (Homo sapiens, UniProt O75360 56-141).
PROP1 (Homo sapiens, UniProt O75360 56-141), sequence (O75360 56-141): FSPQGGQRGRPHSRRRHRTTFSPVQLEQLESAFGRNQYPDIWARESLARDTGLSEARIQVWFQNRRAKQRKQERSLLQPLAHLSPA
Test [11] has as its target PROP1 (Homo sapiens, UniProt O75360 56-141, R99H).
Test [12] concerns the target PROP1 (Homo sapiens, UniProt O75360 56-141, F88S).
In test [13] the target is ALX3 (Homo sapiens, UniProt O95076 139-225).
ALX3 (Homo sapiens, UniProt O95076 139-225), sequence (O95076 139-225): as the sequence (O95076 139-225 N203S) above, with S65N counted along it
Test [14] addresses ALX3 (Homo sapiens, UniProt O95076 139-225, L168Q).
The target in test [15] is ALX3 (Homo sapiens, UniProt O95076 139-225, L168V).
ALX3 (Homo sapiens, UniProt O95076 139-225, L168V), sequence (O95076 139-225 L168V): as the sequence (O95076 139-225 N203S) above, with L30V, S65N counted along it
The target in a further test is ALX4 (Homo sapiens, UniProt Q9H161 200-286, Q225E).
ALX4, sequence (Q9H161 200-286 Q225E): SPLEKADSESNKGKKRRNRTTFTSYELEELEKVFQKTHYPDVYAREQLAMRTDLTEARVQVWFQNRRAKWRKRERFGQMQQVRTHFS
The target in another test is HOXC9 (Homo sapiens, UniProt P31274 178-260, R222W).
HOXC9, sequence (P31274 178-260 R222W): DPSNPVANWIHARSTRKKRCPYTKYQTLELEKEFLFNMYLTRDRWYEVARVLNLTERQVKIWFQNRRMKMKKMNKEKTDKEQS
The target of test [16] is MSX2 (Homo sapiens, UniProt P35548 130-214, R199I).
MSX2 (Homo sapiens, UniProt P35548 130-214, R199I), sequence (P35548 130-214 R199I): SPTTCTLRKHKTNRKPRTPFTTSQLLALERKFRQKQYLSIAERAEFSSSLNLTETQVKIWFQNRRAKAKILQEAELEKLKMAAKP
Test [17] addresses T1, NKX2-6 (Homo sapiens, UniProt A6NCS4 118-204).
T1 sequence: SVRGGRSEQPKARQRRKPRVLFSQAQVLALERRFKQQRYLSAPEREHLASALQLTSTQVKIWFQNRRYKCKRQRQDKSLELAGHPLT

For test [18], the target named is MSX2 (Homo sapiens, UniProt P35548 130-214).
MSX2 (Homo sapiens, UniProt P35548 130-214), sequence (P35548 130-214): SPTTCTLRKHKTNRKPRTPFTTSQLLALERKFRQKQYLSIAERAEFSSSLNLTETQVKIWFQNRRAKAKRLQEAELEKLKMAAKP
Test [19] addresses T2, NKX2-6 (Homo sapiens, UniProt A6NCS4 118-204, F151L).
T2 sequence: T1 sequence with F34L

In test [20] the target is MSX2 (Homo sapiens, UniProt P35548 130-214, F161Y).
MSX2 (Homo sapiens, UniProt P35548 130-214, F161Y), sequence (P35548 130-214 F161Y): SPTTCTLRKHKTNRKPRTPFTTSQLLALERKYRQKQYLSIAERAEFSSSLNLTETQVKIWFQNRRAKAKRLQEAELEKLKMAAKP

HOXA4 (Homo sapiens, UniProt Q00056 201-287, W262R), sequence (Q00056 201-287 W262R): as the sequence (Q00056 201-287 W262F) above, with F62R counted along it
HOXA4 (Homo sapiens, UniProt Q00056 201-287), sequence (Q00056 201-287): as the sequence (Q00056 201-287 W262F) above, with F62W counted along it
HOXA4 (Homo sapiens, UniProt Q00056 201-287, R217L), sequence (Q00056 201-287 R217L): as the sequence (Q00056 201-287 W262F) above, with R17L, F62W counted along it
ALX3 (Homo sapiens, UniProt O95076 139-225, N203Q), sequence (O95076 139-225 N203Q): as the sequence (O95076 139-225 N203S) above, with S65Q counted along it
PROP1 (Homo sapiens, UniProt O75360 56-141, F88S), sequence (O75360 56-141 F88S): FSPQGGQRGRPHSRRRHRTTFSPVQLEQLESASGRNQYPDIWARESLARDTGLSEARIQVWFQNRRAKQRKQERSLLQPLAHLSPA
PROP1 (Homo sapiens, UniProt O75360 56-141, R99H), sequence (O75360 56-141 R99H): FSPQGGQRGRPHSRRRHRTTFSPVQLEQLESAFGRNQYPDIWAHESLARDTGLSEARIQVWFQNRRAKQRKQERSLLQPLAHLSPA
ALX3 (Homo sapiens, UniProt O95076 139-225, L168Q), sequence (O95076 139-225 L168Q): as the sequence (O95076 139-225 N203S) above, with L30Q, S65N counted along it

In the case of AACTAATA, the binding signal with HOXA4 [1] is 10.5 upbm affinity estimate (log intensity, higher = more binding, comparable within an allelic series); with HOXA4 [2], 11.2 upbm affinity estimate (log intensity, higher = more binding, comparable within an allelic series); with ALX3 [3], 8.57 upbm affinity estimate (log intensity, higher = more binding, comparable within an allelic series); with HOXA4 [4], 12.5 upbm affinity estimate (log intensity, higher = more binding, comparable within an allelic series); in the test with HOXA4 [5] it was 11 upbm affinity estimate (log intensity, higher = more binding, comparable within an allelic series); with ALX3 [6], 8.65 upbm affinity estimate (log intensity, higher = more binding, comparable within an allelic series).
With AGGCTGGG, the binding signal was 9.88 upbm affinity estimate (log intensity, higher = more binding, comparable within an allelic series) with HOXA4 [1]; 9.85 upbm affinity estimate (log intensity, higher = more binding, comparable within an allelic series) with HOXA4 [2]; 9.56 upbm affinity estimate (log intensity, higher = more binding, comparable within an allelic series) with HOXD13 [7]; 9.59 upbm affinity estimate (log intensity, higher = more binding, comparable within an allelic series) in the test with HOXD13 [8]; 9.82 upbm affinity estimate (log intensity, higher = more binding, comparable within an allelic series) with HOXA4 [4]; 9.67 upbm affinity estimate (log intensity, higher = more binding, comparable within an allelic series) in the test with HOXD13 [9]. Also, the binding signal in the test with HOXA4 [5] is 9.84 upbm affinity estimate (log intensity, higher = more binding, comparable within an allelic series).
GAAGGGGA: the binding signal in the test with HOXA4 [1] was 9.88 upbm affinity estimate (log intensity, higher = more binding, comparable within an allelic series); with HOXA4 [2], 9.89 upbm affinity estimate (log intensity, higher = more binding, comparable within an allelic series); in the test with HOXA4 [4] it was 9.82 upbm affinity estimate (log intensity, higher = more binding, comparable within an allelic series); in the test with HOXA4 [5], 10 upbm affinity estimate (log intensity, higher = more binding, comparable within an allelic series).
In the case of CCTTCCCG, the binding signal with HOXA4 [1] was 9.88 upbm affinity estimate (log intensity, higher = more binding, comparable within an allelic series); with HOXA4 [2], 9.86 upbm affinity estimate (log intensity, higher = more binding, comparable within an allelic series); in the test with HOXA4 [4], 9.79 upbm affinity estimate (log intensity, higher = more binding, comparable within an allelic series); with HOXA4 [5] it was 9.89 upbm affinity estimate (log intensity, higher = more binding, comparable within an allelic series).
Consider CATCCCCC, for which the binding signal was 9.63 upbm affinity estimate (log intensity, higher = more binding, comparable within an allelic series) in the test with HOXA4 [1]; 9.8 upbm affinity estimate (log intensity, higher = more binding, comparable within an allelic series) with HOXA4 [2]; 9.66 upbm affinity estimate (log intensity, higher = more binding, comparable within an allelic series) with HOXA4 [4]; 6.77 upbm affinity estimate (log intensity, higher = more binding, comparable within an allelic series) with PROP1 [10]; 6.66 upbm affinity estimate (log intensity, higher = more binding, comparable within an allelic series) with PROP1 [11]; 6.11 upbm affinity estimate (log intensity, higher = more binding, comparable within an allelic series) with PROP1 [12]. Also, the binding signal with HOXA4 [5] was 9.58 upbm affinity estimate (log intensity, higher = more binding, comparable within an allelic series).
On to AGGAGTCC, for which the binding signal in the test with HOXA4 [1] is 9.98 upbm affinity estimate (log intensity, higher = more binding, comparable within an allelic series); with HOXA4 [2], 9.79 upbm affinity estimate (log intensity, higher = more binding, comparable within an allelic series); with HOXA4 [4], 9.77 upbm affinity estimate (log intensity, higher = more binding, comparable within an allelic series); in the test with HOXA4 [5], 9.94 upbm affinity estimate (log intensity, higher = more binding, comparable within an allelic series).
Turning to CCCCCGGC, the binding signal with HOXA4 [1] was 9.54 upbm affinity estimate (log intensity, higher = more binding, comparable within an allelic series); in the test with HOXA4 [2], 9.54 upbm affinity estimate (log intensity, higher = more binding, comparable within an allelic series); in the test with ALX3 [3] it was 7.57 upbm affinity estimate (log intensity, higher = more binding, comparable within an allelic series); with HOXA4 [4], 9.88 upbm affinity estimate (log intensity, higher = more binding, comparable within an allelic series); in the test with ALX3 [13], 7.92 upbm affinity estimate (log intensity, higher = more binding, comparable within an allelic series); in the test with ALX3 [14], 7.56 upbm affinity estimate (log intensity, higher = more binding, comparable within an allelic series). Further, the binding signal in the test with ALX3 [15] is 7.46 upbm affinity estimate (log intensity, higher = more binding, comparable within an allelic series); with HOXA4 [5], 9.51 upbm affinity estimate (log intensity, higher = more binding, comparable within an allelic series); with ALX3 [6] it was 7.52 upbm affinity estimate (log intensity, higher = more binding, comparable within an allelic series).
Regarding CAATAAAG, the binding signal with HOXA4 [1] was 10.4 upbm affinity estimate (log intensity, higher = more binding, comparable within an allelic series); with ALX4, 10.7 upbm affinity estimate (log intensity, higher = more binding, comparable within an allelic series); in the test with HOXD13 [7], 10.8 upbm affinity estimate (log intensity, higher = more binding, comparable within an allelic series); with HOXD13 [8], 11.9 upbm affinity estimate (log intensity, higher = more binding, comparable within an allelic series); with HOXA4 [4], 11.7 upbm affinity estimate (log intensity, higher = more binding, comparable within an allelic series); in the test with HOXD13 [9] it was 11.7 upbm affinity estimate (log intensity, higher = more binding, comparable within an allelic series). Besides, in the test with HOXC9, the binding signal is 11.1 upbm affinity estimate (log intensity, higher = more binding, comparable within an allelic series).
Consider CCCGGTCG, for which the binding signal with HOXA4 [1] is 9.67 upbm affinity estimate (log intensity, higher = more binding, comparable within an allelic series); in the test with HOXA4 [2] it was 9.77 upbm affinity estimate (log intensity, higher = more binding, comparable within an allelic series); with MSX2 [16] it was 9.45 upbm affinity estimate (log intensity, higher = more binding, comparable within an allelic series); in the test with NKX2-6 [17], 9.06 upbm affinity estimate (log intensity, higher = more binding, comparable within an allelic series); with HOXA4 [4], 9.88 upbm affinity estimate (log intensity, higher = more binding, comparable within an allelic series); with MSX2 [18] it was 9.4 upbm affinity estimate (log intensity, higher = more binding, comparable within an allelic series). Also, the binding signal was 9.02 upbm affinity estimate (log intensity, higher = more binding, comparable within an allelic series) with NKX2-6 [19]; 9.41 upbm affinity estimate (log intensity, higher = more binding, comparable within an allelic series) in the test with MSX2 [20]; 9.76 upbm affinity estimate (log intensity, higher = more binding, comparable within an allelic series) in the test with HOXA4 [5].
Consider GAGTAATA, for which the binding signal in the test with HOXD13 [8] was 10.9 upbm affinity estimate (log intensity, higher = more binding, comparable within an allelic series).

(Values after PMC11006913.)
